What was measured:
Test in all cases: log2 ratio of Biotin-Ahx-Ub-VS probe labelling (fragment/DMSO); higher = less target engagement (more negative = stronger competition), active = hit call of the paper (q ≤ 0.05, log2 ratio ≤ -1)
Conditions in all cases: compound concentration: 200 uM; treatment time: 3 h
USP19 = target: T1, USP19 (UniProt O94966)
T1 sequence (whole entry): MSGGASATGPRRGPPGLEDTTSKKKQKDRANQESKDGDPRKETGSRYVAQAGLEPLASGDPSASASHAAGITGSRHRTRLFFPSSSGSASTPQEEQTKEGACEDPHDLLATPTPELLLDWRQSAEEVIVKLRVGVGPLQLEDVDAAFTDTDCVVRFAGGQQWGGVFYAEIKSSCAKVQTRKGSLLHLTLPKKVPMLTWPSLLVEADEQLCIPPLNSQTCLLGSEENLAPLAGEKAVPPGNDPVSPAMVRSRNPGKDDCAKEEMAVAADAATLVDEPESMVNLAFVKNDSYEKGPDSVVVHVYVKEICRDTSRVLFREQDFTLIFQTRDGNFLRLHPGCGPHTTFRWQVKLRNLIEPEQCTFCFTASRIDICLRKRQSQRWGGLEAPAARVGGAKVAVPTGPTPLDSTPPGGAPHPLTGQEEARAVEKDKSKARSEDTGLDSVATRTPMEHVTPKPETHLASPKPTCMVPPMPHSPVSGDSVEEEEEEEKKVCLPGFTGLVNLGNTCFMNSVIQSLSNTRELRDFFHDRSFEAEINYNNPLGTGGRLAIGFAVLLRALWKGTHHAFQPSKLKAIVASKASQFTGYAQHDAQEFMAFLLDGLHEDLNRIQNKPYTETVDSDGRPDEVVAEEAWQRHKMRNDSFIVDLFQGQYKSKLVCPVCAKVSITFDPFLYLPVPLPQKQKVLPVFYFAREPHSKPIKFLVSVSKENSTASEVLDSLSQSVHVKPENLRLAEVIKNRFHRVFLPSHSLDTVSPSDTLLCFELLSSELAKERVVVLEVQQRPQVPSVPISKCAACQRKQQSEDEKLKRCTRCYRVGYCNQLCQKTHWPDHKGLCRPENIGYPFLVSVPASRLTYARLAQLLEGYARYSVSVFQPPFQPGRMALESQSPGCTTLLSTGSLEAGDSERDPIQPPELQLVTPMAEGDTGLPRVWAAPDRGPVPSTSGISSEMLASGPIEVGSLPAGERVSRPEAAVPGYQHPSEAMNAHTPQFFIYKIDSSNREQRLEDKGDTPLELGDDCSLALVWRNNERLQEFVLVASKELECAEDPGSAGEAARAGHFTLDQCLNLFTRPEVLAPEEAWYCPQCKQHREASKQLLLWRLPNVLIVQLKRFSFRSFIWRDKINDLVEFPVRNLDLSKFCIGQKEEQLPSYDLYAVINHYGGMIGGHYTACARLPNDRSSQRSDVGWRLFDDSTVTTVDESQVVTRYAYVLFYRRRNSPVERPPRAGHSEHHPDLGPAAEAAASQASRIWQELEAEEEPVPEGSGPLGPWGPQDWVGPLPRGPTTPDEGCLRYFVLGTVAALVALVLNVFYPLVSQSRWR
Method in brief: (§1)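 Fragment (200 µM) or vehicle was incubated for 3 h with triplicate HEK293T lysate samples of 495 µg, which were then treated with Biotin-Ahx-Ub-VS at 0.5 µM final for 1 h. Labelled DUBs were enriched on NeutrAvidin, digested with LysC and trypsin, and analysed by diaPASEF LC-MS/MS. Values are average log2 fragment/vehicle ratios from an unpaired t-test on global-median-normalised Spectronaut label-free quantities, using proteins with ≥2 unique peptides.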

USP24 = USP24 (UniProt Q9UPU5)
Method in brief: as §1

USP25 = target: T2, USP25 (UniProt Q9UHP3)
T2 sequence (whole entry): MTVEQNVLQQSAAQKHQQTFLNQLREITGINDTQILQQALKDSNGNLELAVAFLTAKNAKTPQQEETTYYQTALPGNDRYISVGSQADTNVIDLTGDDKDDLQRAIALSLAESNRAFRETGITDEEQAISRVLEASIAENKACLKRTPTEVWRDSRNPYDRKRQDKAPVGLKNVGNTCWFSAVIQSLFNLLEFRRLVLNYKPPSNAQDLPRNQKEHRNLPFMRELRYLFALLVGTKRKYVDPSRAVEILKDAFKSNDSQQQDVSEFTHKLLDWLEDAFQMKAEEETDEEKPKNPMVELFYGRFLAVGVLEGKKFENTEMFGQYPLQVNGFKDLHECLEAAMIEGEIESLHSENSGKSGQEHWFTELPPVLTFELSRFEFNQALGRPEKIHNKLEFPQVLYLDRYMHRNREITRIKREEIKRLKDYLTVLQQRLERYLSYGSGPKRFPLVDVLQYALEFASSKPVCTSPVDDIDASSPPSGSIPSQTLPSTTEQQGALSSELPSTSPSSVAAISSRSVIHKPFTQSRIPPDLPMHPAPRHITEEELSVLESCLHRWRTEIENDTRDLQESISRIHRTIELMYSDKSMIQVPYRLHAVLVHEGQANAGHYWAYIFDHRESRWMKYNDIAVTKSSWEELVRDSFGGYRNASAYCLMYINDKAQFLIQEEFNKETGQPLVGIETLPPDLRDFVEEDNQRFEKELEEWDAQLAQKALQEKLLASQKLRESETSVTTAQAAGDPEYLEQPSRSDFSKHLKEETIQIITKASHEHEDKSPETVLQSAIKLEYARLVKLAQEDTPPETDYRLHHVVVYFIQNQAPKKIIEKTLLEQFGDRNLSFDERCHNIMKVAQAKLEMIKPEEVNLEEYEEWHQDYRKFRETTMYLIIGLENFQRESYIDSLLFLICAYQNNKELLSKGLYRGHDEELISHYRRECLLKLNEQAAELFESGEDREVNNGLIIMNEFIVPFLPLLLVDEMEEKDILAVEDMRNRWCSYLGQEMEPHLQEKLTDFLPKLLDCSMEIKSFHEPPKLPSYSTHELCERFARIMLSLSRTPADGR
Method in brief: as §1

USP28 = target: T3, USP28 (UniProt Q96RU2)
T3 sequence (whole entry): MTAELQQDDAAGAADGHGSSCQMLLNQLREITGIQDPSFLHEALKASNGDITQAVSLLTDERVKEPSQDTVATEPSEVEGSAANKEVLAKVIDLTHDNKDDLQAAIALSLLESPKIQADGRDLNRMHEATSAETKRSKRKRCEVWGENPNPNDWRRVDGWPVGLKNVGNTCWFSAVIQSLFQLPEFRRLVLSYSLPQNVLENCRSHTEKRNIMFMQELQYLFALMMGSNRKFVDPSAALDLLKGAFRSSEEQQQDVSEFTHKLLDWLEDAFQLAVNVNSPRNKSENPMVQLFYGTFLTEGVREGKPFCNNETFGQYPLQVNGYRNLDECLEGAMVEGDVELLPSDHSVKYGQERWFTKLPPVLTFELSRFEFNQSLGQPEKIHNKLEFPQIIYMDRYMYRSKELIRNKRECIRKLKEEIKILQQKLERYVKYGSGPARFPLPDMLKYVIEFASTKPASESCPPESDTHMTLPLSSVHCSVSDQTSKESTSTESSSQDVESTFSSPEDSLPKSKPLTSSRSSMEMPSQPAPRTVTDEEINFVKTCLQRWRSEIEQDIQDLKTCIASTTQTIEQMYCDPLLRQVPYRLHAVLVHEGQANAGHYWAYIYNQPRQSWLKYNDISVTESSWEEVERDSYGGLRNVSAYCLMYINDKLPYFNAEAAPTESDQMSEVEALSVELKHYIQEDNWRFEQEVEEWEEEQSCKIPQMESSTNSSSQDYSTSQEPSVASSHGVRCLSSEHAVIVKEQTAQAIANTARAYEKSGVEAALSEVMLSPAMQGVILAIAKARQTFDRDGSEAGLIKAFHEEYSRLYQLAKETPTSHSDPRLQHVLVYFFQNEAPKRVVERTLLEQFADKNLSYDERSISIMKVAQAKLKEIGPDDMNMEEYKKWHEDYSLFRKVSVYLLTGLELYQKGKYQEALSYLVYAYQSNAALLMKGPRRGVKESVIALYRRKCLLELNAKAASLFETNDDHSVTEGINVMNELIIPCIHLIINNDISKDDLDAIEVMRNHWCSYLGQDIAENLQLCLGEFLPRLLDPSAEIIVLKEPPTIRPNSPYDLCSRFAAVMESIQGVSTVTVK
Method in brief: as §1

Measured: log2 ratio of Biotin-Ahx-Ub-VS probe labelling

Chain of USP24 (Q9UPU5 whole entry): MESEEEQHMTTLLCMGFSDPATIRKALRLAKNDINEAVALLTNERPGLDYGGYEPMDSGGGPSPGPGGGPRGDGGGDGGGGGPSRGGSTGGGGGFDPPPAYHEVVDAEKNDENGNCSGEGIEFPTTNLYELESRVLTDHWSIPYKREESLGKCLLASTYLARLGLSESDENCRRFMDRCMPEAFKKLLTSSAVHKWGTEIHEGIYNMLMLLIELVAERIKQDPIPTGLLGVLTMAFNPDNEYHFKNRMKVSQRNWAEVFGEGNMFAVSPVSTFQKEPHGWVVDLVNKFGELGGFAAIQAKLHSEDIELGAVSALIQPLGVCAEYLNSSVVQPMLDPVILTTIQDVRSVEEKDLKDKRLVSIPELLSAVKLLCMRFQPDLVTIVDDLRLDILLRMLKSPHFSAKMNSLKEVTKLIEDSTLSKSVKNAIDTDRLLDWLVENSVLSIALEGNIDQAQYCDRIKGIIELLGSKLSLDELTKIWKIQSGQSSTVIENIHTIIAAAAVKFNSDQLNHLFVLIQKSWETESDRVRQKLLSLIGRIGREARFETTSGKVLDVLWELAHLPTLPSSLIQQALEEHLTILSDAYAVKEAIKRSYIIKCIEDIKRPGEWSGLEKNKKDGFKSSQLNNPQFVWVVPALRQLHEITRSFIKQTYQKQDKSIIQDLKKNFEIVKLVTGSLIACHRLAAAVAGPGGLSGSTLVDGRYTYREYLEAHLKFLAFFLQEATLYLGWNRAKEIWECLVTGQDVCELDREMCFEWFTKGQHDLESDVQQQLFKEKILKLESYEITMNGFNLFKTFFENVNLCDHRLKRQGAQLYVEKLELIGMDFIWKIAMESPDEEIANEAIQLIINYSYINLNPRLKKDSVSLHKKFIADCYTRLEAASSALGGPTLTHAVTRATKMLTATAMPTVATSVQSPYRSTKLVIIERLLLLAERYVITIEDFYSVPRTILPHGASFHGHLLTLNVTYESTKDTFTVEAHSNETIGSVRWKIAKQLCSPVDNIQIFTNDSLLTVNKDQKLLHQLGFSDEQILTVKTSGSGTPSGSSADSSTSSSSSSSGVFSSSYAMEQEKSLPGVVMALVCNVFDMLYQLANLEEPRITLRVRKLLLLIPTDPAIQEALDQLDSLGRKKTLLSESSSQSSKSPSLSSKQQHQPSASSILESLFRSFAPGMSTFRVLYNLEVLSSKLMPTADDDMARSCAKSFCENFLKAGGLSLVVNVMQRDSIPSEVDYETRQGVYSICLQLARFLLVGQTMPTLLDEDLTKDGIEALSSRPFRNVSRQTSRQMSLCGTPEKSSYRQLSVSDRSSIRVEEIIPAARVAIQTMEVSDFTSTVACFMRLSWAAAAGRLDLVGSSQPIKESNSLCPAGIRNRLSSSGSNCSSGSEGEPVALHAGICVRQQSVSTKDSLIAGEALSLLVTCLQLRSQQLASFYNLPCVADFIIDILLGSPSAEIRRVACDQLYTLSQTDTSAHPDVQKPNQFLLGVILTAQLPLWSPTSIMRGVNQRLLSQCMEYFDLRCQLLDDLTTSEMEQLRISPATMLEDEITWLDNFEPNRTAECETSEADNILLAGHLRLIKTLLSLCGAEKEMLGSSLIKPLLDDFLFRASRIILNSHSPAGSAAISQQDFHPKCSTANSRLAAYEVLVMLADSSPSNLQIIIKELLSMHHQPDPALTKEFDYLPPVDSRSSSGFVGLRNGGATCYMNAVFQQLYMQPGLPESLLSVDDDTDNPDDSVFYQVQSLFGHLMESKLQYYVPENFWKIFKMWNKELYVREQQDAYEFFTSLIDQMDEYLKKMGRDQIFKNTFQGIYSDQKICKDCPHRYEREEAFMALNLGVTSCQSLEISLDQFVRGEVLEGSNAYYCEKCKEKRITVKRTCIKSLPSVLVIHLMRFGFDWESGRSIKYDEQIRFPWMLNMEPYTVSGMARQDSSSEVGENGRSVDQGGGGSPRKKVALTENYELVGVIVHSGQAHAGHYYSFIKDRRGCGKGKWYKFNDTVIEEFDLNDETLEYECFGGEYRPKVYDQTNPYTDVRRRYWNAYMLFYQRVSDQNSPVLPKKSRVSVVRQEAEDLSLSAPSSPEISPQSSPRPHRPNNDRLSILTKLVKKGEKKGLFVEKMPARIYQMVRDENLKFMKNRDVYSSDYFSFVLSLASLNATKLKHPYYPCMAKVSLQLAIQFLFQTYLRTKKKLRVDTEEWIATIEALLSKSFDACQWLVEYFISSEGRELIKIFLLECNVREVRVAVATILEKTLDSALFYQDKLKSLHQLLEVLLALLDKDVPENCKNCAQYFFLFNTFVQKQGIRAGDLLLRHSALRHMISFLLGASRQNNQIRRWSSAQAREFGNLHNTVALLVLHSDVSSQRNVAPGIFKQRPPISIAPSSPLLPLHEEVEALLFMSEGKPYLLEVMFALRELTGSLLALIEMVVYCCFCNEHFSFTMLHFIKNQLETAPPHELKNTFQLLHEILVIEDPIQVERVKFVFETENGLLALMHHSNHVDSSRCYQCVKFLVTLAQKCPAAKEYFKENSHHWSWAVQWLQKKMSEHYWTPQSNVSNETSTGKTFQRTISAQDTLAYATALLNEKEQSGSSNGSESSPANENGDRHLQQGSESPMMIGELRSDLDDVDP

O=C(CCl)N1CCC(C(O)c2ccc(F)cc2)CC1 (centres undefined)
inactive: USP19 0.0656 | USP24 -0.164 | USP25 0.058 | USP28 -0.0428

From the supplement of paper PMC11732987, “Enantioselective OTUD7B fragment discovery through chemoproteomics screening and high-throughput optimisation” (Communications Chemistry, 2025)
